Screening data (PubChem BioAssay)
The list is not random: actives were taken first. Their share in the collection is about 4.2%.
Mtb FBA inh: inhibits M. tuberculosis FBA enzyme | P9WQA3 | purified M. tuberculosis FBA, fluorescence read-out | inhibition, % at 1 µM | 2.3% of 360,000 active | AID 588726; in the data active = inhibition above about 27%
Target sequence (P9WQA3 whole entry, looked up): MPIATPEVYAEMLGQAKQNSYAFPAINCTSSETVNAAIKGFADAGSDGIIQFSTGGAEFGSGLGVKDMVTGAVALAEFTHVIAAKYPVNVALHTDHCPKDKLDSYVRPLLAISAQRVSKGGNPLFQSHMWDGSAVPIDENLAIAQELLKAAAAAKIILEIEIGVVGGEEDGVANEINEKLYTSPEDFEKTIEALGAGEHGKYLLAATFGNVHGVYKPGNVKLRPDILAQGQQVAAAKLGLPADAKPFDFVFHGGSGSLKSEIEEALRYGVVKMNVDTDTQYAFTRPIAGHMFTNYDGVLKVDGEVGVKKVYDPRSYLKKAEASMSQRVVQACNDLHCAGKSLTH
RecA intein inh: Mtb RecA intein splicing inhibition. AID 2221. cell-free RecA intein splicing, fluorescence. 0.75% of 290,000 active. inhibition, % (test concentration not listed). P9WHJ3; in the data active = inhibition above about 30%
CCHFV vOTU inh: CCHFV vOTU protease inhibition | 0.55% of 370,000 active | inhibition, % at 11.5 µM | Pep-AMC fluorescence
GDH-TPI inh: counter-screen for M. tuberculosis FBA inhibitors: GDH-TPI coupled enzymes; inhibition, % at 4.8 µM; 1.2% of 360,000 active; GDH-TPI coupled enzyme counterscreen, NADH absorbance
GFP chromo cs: counter-screen: blocks GFP chromophore formation; shares compounds with RecA intein inh; cell-free GFP chromophore formation, fluorescence; EC50, µM; 83% of 2,100 active; call rule not given here
A number is an active result; – = inactive; · = no result shown. Cut-off read from the data, not from the text of the source, unless noted: active = inhibition above about 30%; inactive = the rest.

SMILES	Mtb FBA inh	RecA intein inh	CCHFV vOTU inh	GDH-TPI inh	GFP chromo cs
O=C(CCN1C(=O)C2CCCCC2C1=O)N1CCN(S(=O)(=O)c2ccccc2)CC1 (centres undefined)	–	–	–	–	·
COc1ccc(-c2cc(-c3ccccc3)nc(NN)n2)cc1OC	–	–	–	–	·
CCn1c2ccccc2c2cc(/C(C)=N/O)ccc21	–	–	–	–	·
NC(=N\N=Cc1ccccc1)/C(N)=N/N=Cc1ccccc1	–	·	–	–	·
Cc1cccc(C)c1NC(=O)NC1(C(=O)NCC2CCCO2)CCCCC1 (centres undefined)	–	–	–	–	·
COc1ccc(C(C#N)=Cc2ccccc2OC)cc1	–	·	–	–	·
CSc1nc(=S)n(-c2ccc([N+](=O)[O-])cc2)c(C)c1C(C)=O	–	34.8	–	–	–
Cc1ccc(OC(=O)c2ccc([N+](=O)[O-])cc2Cl)cn1	–	31.5	–	–	33.3
COC(=O)C1C(O)=C(C(C)=Nc2cccc3ccccc23)C(=O)CC1(C)C (centres undefined)	–	–	–	–	·
O=C1c2ccccc2NC(c2cc(Cl)cc(Cl)c2O)N1CCc1ccccn1 (centres undefined)	·	·	–	·	·
COC1=CC(=O)C(O)=C(CCCCCCC/C=C/CCCCCCCC2=C(O)C(=O)C=C(OC)C2=O)C1=O	–	75.8	·	–	2.08
O=C(CC1C(=O)NCCN1CC1CCCCC1)NCCCN1CCOCC1 (centres undefined)	–	–	–	–	·
CCc1cc2c3c(c1)C1(C(=O)N3C(C)(C)C=C2C)C(C#N)=C(N)Oc2[nH]c(=O)[nH]c(=O)c21 (centres undefined)	–	78	–	–	19
Fc1ccc(Nc2nc(NCc3ccco3)c3ccccc3n2)cc1	–	49	–	–	18
Cc1ccc(S(=O)(=O)Oc2ccc(C(c3c(C)[nH][nH]c3=O)c3c(C)[nH][nH]c3=O)cc2)cc1	–	97	·	–	–
CC1=C(C)/C(=N/OC(=O)c2cccc([N+](=O)[O-])c2)C=CC1=O	–	47	·	–	–
CC1(C)CC(N=c2cc(-c3ccccc3)oc3ccc(Cl)cc23)CC(C)(C)N1	–	–	–	–	·
COc1ccc(C(=O)/C(=C/c2cccs2)c2nc3ccccc3o2)cc1	–	46	–	–	–
COc1ccc(CN(C)c2ccc(S(=O)(=O)N3CCN(C)CC3)cc2[N+](=O)[O-])cc1OC	–	·	–	–	·
CCOC(=O)CSCCOc1ccc(C=C2C(=O)NC(=O)NC2=O)cc1OC	–	73	–	–	–
CCN(CC)c1ccc(/C=C2\C(=O)N(c3nnc(C)c(=O)[nH]3)N=C2C)cc1	–	81	–	–	9.5
CCCC(=O)OCCNc1cc(Sc2nc3ccccc3[nH]2)c2nonc2c1[N+](=O)[O-]	–	95.6	–	–	0.96
Cc1ccc(C2=NN(C(=O)CCl)C(c3ccco3)C2)o1 (centres undefined)	–	62.8	–	–	39.7
CC1(S(=O)(=O)O)CC(=O)c2ccccc2C1=O (centres undefined)	–	93	–	–	4.3
Cc1ccc(S(=O)(=O)N2CCN(C(=O)CCn3cncn3)CC2)cc1C	–	–	–	–	·
SMILES	Mtb FBA inh	RecA intein inh	CCHFV vOTU inh	GDH-TPI inh	GFP chromo cs
COc1ccc2c(c1)-c1nc(/N=C/c3c(O)ccc4ccccc34)sc1CC2	–	51.1	–	–	–
Cc1ccc(Sc2ccc(NC(=O)CCl)cc2)c(C)c1	·	90	–	·	8.1
CCN(CC)c1ccc(C2NC(=O)c3ccccc3N2)cc1 (centres undefined)	–	·	–	–	·
CC(=O)N(Cc1ccc(F)cc1)C1=C(NCc2ccccc2)C(=O)c2ccccc2C1=O	–	76.6	·	–	5.9
CC(=O)Oc1ccc(C2=Cc3ccc(OC(C)=O)cc3OC2C)cc1 (centres undefined)	–	·	–	–	·
Cc1cc(Cl)c(S(=O)(=O)N2CCCCCC2)cc1OCC(=O)NC1CCCCC1	–	–	–	–	·
O=C(Nc1ccccc1)NN(C(=O)CCl)c1ccccc1	–	67.8	–	–	15.2
CC(=O)C[C@@H](O)CC(=O)[C@@H]1OC(=O)CCCCCc2ccccc21	–	·	–	–	·
CCC(=O)OCCNc1cc(SCCC(=O)OC)c2nonc2c1[N+](=O)[O-]	–	45.3	–	–	26.2
COc1ccc(C2C(C#N)=C(N)Oc3n[nH]c(C)c32)cc1CSc1ccccn1 (centres undefined)	–	80.5	–	–	17.2
O=c1c(Cl)c(Cl)cnn1Cc1nnc(-c2ccc(Cl)cc2)o1	–	37.4	–	–	9.33
COC(=O)c1cc(S(=O)(=O)NC2CCC(C)CC2)cn1C (centres undefined)	–	–	–	–	·
CC(C)(C)NC(=O)CN(C(=O)c1snc(C(=O)NC2CCCCC2)c1N)c1ccc(F)cc1	–	–	–	–	·
CCOC(=O)C1(Cc2cccc(OC)c2)CCN(Cc2ccc(OC)c(OC)c2)CC1	–	–	–	–	·
CC(=O)N1CCN(CCN2C(C)=CC(=C(C#N)C#N)C=C2C)CC1	–	–	–	–	·
CN(CCCN1CCCCC1)C(=O)c1cc(COc2ccc(F)cc2F)on1	–	–	–	–	·
O=Cc1ccc(Sc2nnc(-c3ccccc3)o2)c([N+](=O)[O-])c1	–	55	·	–	26
Cc1cc(N/N=C/c2ccc(O)c(C)c2O)nc(-c2ccccc2O)n1	–	47	–	32	–
CCCCCCCCCCOC(=O)Cn1c(COc2ccccc2C)[n+](C)c2ccccc21	–	57	·	–	7.6
Cn1c(=O)c([N+](=O)[O-])c(-n2ccnc2)c2ccccc21	–	66	–	–	19
Cc1[nH]n(-c2ccccc2)c(=O)c1/C=C1\C=NN=C1c1ccccc1	–	81.9	–	–	7.41
Cc1ccc(Sc2ncnc3onc(C)c23)cc1	–	41	–	–	–
NC(=O)c1c(-c2cccs2)csc1N	·	66.6	·	·	12.9
Fc1cc(F)c(F)c(SCn2cc(Br)cn2)c1F	–	·	–	–	·
O=C(NCc1ccc2c(c1)OCO2)c1nc(S(=O)(=O)Cc2ccccc2F)ncc1Cl	–	37	–	–	8.9
SMILES	Mtb FBA inh	RecA intein inh	CCHFV vOTU inh	GDH-TPI inh	GFP chromo cs
Clc1ccc(Sc2oc(/C=N/n3cnnc3)cc2Br)cc1	–	63	–	–	22
Cc1ccc(C(=O)c2coc3cc([N+](=O)[O-])c(O)c([N+](=O)[O-])c23)cc1	–	34	–	–	37
O=C1c2ccccc2C(=O)c2c1oc(C(F)(F)F)c2C(=O)c1ccccc1	–	39	–	–	–
c1ccc(-c2ccn3nnnc3n2)cc1	–	–	–	–	·
COC(=O)C1CN(Cc2ccc(OC)cc2)CCS(=O)(=O)N1Cc1cn(Cc2ccccc2)nn1 (centres undefined)	·	·	–	·	·
COc1ccc(OC)c(NC(=O)c2cccc(NC(=O)c3ccccc3)c2)c1	–	–	–	–	·
COC(=O)c1cc(C(=O)OC)n(Cc2ccc(F)cc2)c1C	–	–	–	–	·
COc1ccc(C2C(C#N)=C(N)Oc3n[nH]c(C)c32)cc1Cn1nnc2ccccc21 (centres undefined)	–	60.5	–	–	13.4
CC(=O)Nc1cccc(OCCCNC(=O)c2ccc(C(C)(C)C)cc2)c1	–	–	–	–	·
CNc1nnc(SCC(=O)N2c3ccccc3NC(=O)CC2C)s1 (centres undefined)	–	·	–	–	·
